# Several values for one entry are separate records, joined by “and”; a condition that tells them apart may be missing. Equal values may be shown once. Where a name gives a salt, the structure may show the parent alone.
# Tests used:
# Assay in all cases: cell viability relative to vehicle control; higher = less cytotoxic
# Settings in all cases: 10 µM
# K562 = system: K562
# In short: (§1)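 CRISPR-edited SRSF2 P95 mutant and isogenic wild-type clones of four leukaemia lines were screened against Selleck bioactive, kinase and epigenetic probe libraries, with identity-inconsistent compounds removed. Compounds were acoustically dispensed into 384-well plates at a single 10 µM dose, with 2000 cells in 50 µL medium per well. After 48 h, supernatant was removed and CellTiter-Glo luminescence was read. Viability was expressed as percent of the on-plate DMSO vehicle control, analysed in Genedata Screener.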
# MARIMO = system: MARIMO
# In short: as §1
# MOLM14 = system: MOLM14
# In short: as §1
# OCI-AML2 = system: OCI-AML2
# In short: as §1
Structure (SMILES),cell viability (K562; SRSF2 genotype: SRSF2 P95H/wt),cell viability (K562; SRSF2 genotype: SRSF2 wt/wt) [%],cell viability (MARIMO; SRSF2 genotype: SRSF2 P95H/wt) [%],cell viability (MARIMO; SRSF2 genotype: SRSF2 wt/wt) [%],cell viability (MOLM14; SRSF2 genotype: SRSF2 P95H/wt) [%],cell viability (MOLM14; SRSF2 genotype: SRSF2 wt/wt) [%],cell viability (OCI-AML2; SRSF2 genotype: P95H/wt) [%],cell viability (OCI-AML2; SRSF2 genotype: wt/wt) [%]
CC(C)=CCC[C@](C)(O)[C@H]1CC[C@]2(C)[C@@H]1[C@H](O)C[C@@H]1[C@@]3(C)CC[C@H](O[C@@H]4O[C@H](CO)[C@@H](O)[C@H](O)[C@H]4O)C(C)(C)[C@@H]3CC[C@]12C [20S-Ginsenoside Rh2],98.1% and 92.1%,105,104,106,103,106,97.4,96.2
CC[C@H]1CN2CC[C@H]1C[C@H]2[C@H](O)c1ccnc2ccc(OC)cc12 [Hydroquinine],102% and 101%,103,97.5,111,87.8,106,100,110
COC1CC(OC2CCC3(C)C4CCC5(C)C(C6=CC(=O)OC6)CCC5(O)C4CCC3(O)C2)OC(C)C1OC1OC(CO)C(O)C(O)C1O (stereo not drawn) [Periplocin],8.96% and 10.7%,11.7,11.5,4.97,3.28,0.9,1.16,4.41
CCC(COC(=O)c1cc(OC)c(OC)c(OC)c1)(c1ccccc1)N(C)C (stereo not drawn) [Trimebutine],94.7% and 99.7%,97.2,87.4,109,97.9,104,92.5,97.8
O=C(O)C(=O)c1cn(Cc2ccccc2)c2ccc(-c3ccc(OC(F)(F)F)cc3)cc12 [Tiplaxtinin (PAI-039)],84.4% and 88.9%,90.3,92.3,101,90.9,93.8,97.4,103
C/C=C(\C)C(=O)N[C@@H](c1ccccc1)[C@@H](O)C(=O)O[C@H]1C[C@@]2(O)[C@@H](OC(=O)c3ccccc3)[C@@H]3[C@]4(OC(C)=O)CO[C@@H]4C[C@H](O)[C@@]3(C)C(=O)[C@H](OC(C)=O)C(=C1C)C2(C)C [Cephalomannine],22.2% and 39.2%,31,7.43,5.47,9.27,2.7,7.08,10.9
NCCc1ccccc1 [2-Phenylethylamine hydrochloride],105% and 104%,104,103,105,104,106,112,117
O=c1cccc2n1C[C@@H]1CNC[C@H]2C1 [Cytisine],107% and 100%,92.9,93.3,107,97.7,102,94.3,104
C=C[C@]12CN(C)[C@@H]3[C@H]4CO[C@H](C[C@H]41)[C@]1(C(=O)Nc4ccccc41)[C@@H]32 [Gelsemine],91.8% and 88.5%,87.9,87.9,97.5,96,90,90.1,90
C[C@@H]1CCC=C2C(=O)C[C@H]3OOC(C)(C)[C@H]3[C@]21C [Nardosinone],85.3% and 82.5%,83.5,84.7,92.8,89.8,91.4,92.9,102
Cc1cccc([C@H](C)c2c[nH]cn2)c1C [Dexmedetomidine HCl (Precedex)],99.1% and 101%,91,102,100,102,104,107,110
C/C=C\c1cc(OC)c(OC)cc1OC [Beta-Asarone],106% and 104%,104,98,102,104,104,104,105
CCC1CN2CCC3(C(=O)Nc4ccccc43)C2CC1C(=COC)C(=O)OC (stereo not drawn) [Isorhychophylline],95.3% and 96.3%,95.5,83.5,72,92.5,89.1,97.3,89.8
CN1CCN(c2nc3ccccc3nc2Cl)CC1,96.3% and 106%,98.8,93.1,103,105,109,107,102
Cc1c(Cl)c(OCC(=O)N2CCN(C)CC2)nc2sc(C(=O)NC3CC3)c(N)c12,80.2% and 60.3%,66,40.5,30.8,81.9,51,27.8,33.5
O=C([O-])C(Cl)Cl.[Na+] [Sodium dichloroacetate (DCA)],96.5% and 94.6%,97.6,96.1,104,95.3,99,96.7,101
O=C(NCC1CCOCC1)c1cnc(Nc2ccc(Cl)cc2Cl)nc1C(F)(F)F,95% and 97.7%,98,93.5,104,103,104,98.5,102
C[C@H]1CC[C@@H]2N(C1)C[C@H]1[C@@H]3C[C@H]4[C@@H](C[C@H](O)[C@H]5C[C@@H](O)CC[C@@]54C)[C@@H]3CC[C@@H]1[C@]2(C)O [Peimine],110% and 102%,95.8,97.3,104,104,98.6,99.6,106

Structure (SMILES),cell viability (K562; SRSF2 genotype: SRSF2 P95H/wt),cell viability (K562; SRSF2 genotype: SRSF2 wt/wt) [%],cell viability (MARIMO; SRSF2 genotype: SRSF2 P95H/wt) [%],cell viability (MARIMO; SRSF2 genotype: SRSF2 wt/wt) [%],cell viability (MOLM14; SRSF2 genotype: SRSF2 P95H/wt) [%],cell viability (MOLM14; SRSF2 genotype: SRSF2 wt/wt) [%],cell viability (OCI-AML2; SRSF2 genotype: P95H/wt) [%],cell viability (OCI-AML2; SRSF2 genotype: wt/wt) [%]
CN1C(=O)CCS(=O)(=O)C1c1ccc(Cl)cc1 (stereo not drawn) [Chlormezanone (Trancopal)],102% and 101%,93.5,97,96.7,93.1,97.2,94.1,95.6
COc1ccc(C=O)cc1 [p-Anisaldehyde],107% and 99.7%,111,103,103,105,104,97.2,117
O=C(O)CCCCCCCCCO [10-Hydroxydecanoic acid],99.2% and 97.8%,100,97.8,101,97.9,99.3,99.4,92.7
CC(NC(C)(C)C)C(=O)c1cccc(Cl)c1 (stereo not drawn) [Amfebutamone (Bupropion) HCl],86.7% and 90.3%,95.6,87.9,94.1,95.1,95.6,93.1,90.5
CC(=O)Nc1ccc(Cc2ccc(NC(C)=O)cc2)cc1,104% and 107%,107,105,106,106,104,104,113
C#C[C@]1(O)C=C[C@H]2[C@@H]3CCC4=CC(=O)CC[C@@H]4[C@H]3CC[C@@]21CC [Gestodene],94.9% and 97.5%,95.4,90.9,97.2,94.2,97.1,99,94.8
CC(C)=CCC[C@]1(C)C=Cc2c(O)c3c(c(CC=C(C)C)c2O1)O[C@]12C(=C[C@@H]4C[C@H]1C(C)(C)O[C@@]2(C/C=C(/C)C(=O)O)C4=O)C3=O [Gambogic Acid],1.29% and 0.59%,0.98,0.39,0.5,0.42,0.51,0.38,0.45
COc1ccc(C(=O)N2CCCC2=O)cc1 [Aniracetam],105% and 106%,110,107,109,110,109,118,106
ClCCN(Cc1ccccc1)Cc1ccccc1 [Dibenamine Hydrochloride],103% and 95.7%,91.5,94.9,104,94.8,103,83.5,89.3
COc1ccc2c(c1OC)CC1c3c(cc4c(c3-2)OCO4)CCN1C (stereo not drawn) [Crebanine],93.7% and 93.3%,95.9,80.5,83,95.9,93.4,80.6,84.5
C[C@]12CCC(=O)C(O)=C1CC[C@@H]1[C@@H]2CC[C@]2(C)C(=O)CC[C@@H]12 [Formestane],96.6% and 94.4%,102,93.2,107,107,103,104,112
CC(=O)O[C@H]1[C@H]2[C@@H](OC(=O)Cc3ccccc3)[C@@H](C)C[C@]2(OC(C)=O)C(=O)/C(C)=C/[C@@H]2[C@H](CC[C@@]13CO3)C2(C)C [Euphorbiasteroid],63.8% and 85.5%,84.1,111,27.6,46.1,30.6,27.2,22.4
CC[C@@H](C(N)=O)N1CCCC1=O [Levetiracetam],110% and 104%,102,102,109,101,108,106,106
CN(C)Cc1c[nH]c2ccccc12 [Gramine],101%,100,102,102,99.6,100,102,98.9
C=CC1CN2CCC1CC2C(O)c1ccnc2ccccc12 (stereo not drawn) [Cinchonine.cdx],98.1% and 107%,102,105,105,95.8,104,120,99.7
Cn1cc(C2=C(c3cn(C4CCN(Cc5ccccn5)CC4)c4ccccc34)C(=O)NC2=O)c2ccccc21,91.5% and 86.9%,91.3,93,101,76.9,91.3,110,111
O=S(=O)(CC1CS1)c1ccc(Oc2ccccc2)cc1 (stereo not drawn),88.7% and 98.8%,92.2,45.8,73.1,39.1,29.4,14.9,14.1
COC(=O)C1=CCCN(C)C1 [Arecoline HBr],93.5% and 96.8%,97.5,96,99,97.4,99.9,92,106

# Reference: the supplement of paper PMC10981050
